According to PubChem BioAssay:

The molecules below were run against PEG-3 (UniProt Q6IN02) (assay: inhibition of PEG-3 promoter-driven reporter – cell-based, HeLa, luciferase, CREF/GAPDH counter-screen panel, dose response (AID 624167)). Details: CREF/GAPDH counter-screens; HeLa PEG-Prom luciferase reporter, overnight, run 1, dose range 1, at 100 µM (top of the series) unless noted.
PEG-3, sequence (Q6IN02 whole entry, looked up): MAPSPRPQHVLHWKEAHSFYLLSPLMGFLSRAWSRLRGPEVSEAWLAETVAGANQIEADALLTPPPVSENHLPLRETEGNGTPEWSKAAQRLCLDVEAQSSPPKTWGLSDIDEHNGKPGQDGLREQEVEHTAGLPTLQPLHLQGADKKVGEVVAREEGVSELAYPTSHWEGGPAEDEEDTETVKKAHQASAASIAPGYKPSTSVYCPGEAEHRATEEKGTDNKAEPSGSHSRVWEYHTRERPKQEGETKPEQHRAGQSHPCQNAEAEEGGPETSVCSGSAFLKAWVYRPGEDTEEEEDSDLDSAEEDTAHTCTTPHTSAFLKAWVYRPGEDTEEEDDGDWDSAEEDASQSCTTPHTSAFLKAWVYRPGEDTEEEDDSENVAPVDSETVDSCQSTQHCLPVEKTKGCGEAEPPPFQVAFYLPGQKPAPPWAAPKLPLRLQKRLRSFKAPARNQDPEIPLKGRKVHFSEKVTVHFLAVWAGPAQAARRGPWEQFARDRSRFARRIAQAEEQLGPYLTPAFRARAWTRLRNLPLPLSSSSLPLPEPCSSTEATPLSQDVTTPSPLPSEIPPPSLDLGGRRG

SMILES	inhibition
COc1ccc2c(c1)sc1nc(-c3ccccc3)cn12	100%
COC1CC(C)C(OC)c2cc(O)cc(c2O)NC(=O)C(C)=CC=CC(C)C(OC(N)=O)C(C)=CC(C)C1OC (stereo not drawn)	94%
CCc1ccc(/C=C2\SC(=S)N(CCCC(=O)NC3=NCCS3)C2=O)cc1	96%
CC(=O)c1sc2c(c1OC(=O)c1ccc(Cl)cc1Cl)c(=O)n(-c1ccccc1)c(=S)n2-c1ccccc1	82.6%
CCN(CC)S(=O)(=O)c1cccc(C(=O)N/N=C(\C)c2ccc(O)cc2O)c1	27.3%
O=C(COc1ccc2c(c1)CCC2)Nc1ccccn1	98.8%
O=C(NCCc1ccccc1)c1ccc2c(c1)OCO2	86.2%
N=c1n(CCN2CCCCC2)c2ccccc2n1CC(O)c1ccc(Cl)c(Cl)c1 (stereo not drawn)	99.3%
CCOc1ccc(OCc2cccc(C(=O)O)c2)cc1	91.5%
CN(C)c1ccc(/C=C/c2ccc3c4ccccc4ccc3[n+]2-c2ccccc2)cc1	99.3%
O=C(COc1ccc(Cl)cc1Cl)Nc1ccccn1	94%
Cc1ccc(C(=O)CN2C(=O)c3ccccc3S2(=O)=O)cc1	93.5%
CCCS(=O)(=O)c1cnc(C2COc3ccccc3O2)nc1N (stereo not drawn)	96.2%
NS(=O)(=O)c1ccc(CCNc2nn3c(-c4ccc(F)c(Cl)c4)cnc3s2)cc1	66.9%
CN(C)CC1CCC/C(=C\c2ccc(OC(=O)c3ccc(Cl)cc3)cc2)C1=O (stereo not drawn)	97.7%
CN(C)S(=O)(=O)c1ccc(-c2csc(N/N=C/c3ccc(O)cc3)n2)cc1	99.1%
Brc1ccc(N=Nc2ccc3ccccc3n2)cc1	93.5%
CC(=O)NC(c1ccc(Cl)cc1Cl)c1ccc2cccnc2c1O (stereo not drawn)	96.5%
